Luciferase inh – inhibitors of firefly (Photinus pyralis) luciferase; P08659; hit rate 2.5% among 76,000; purified P. pyralis luciferase, luminescence, biochemical; Potency, µM (doses to about 115 µM), usual class: inhibitors; AID 1347043; note: nearly all actives have a fitted effect of over 65% in size
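FLuc 10nM, D-luciferin 10uM, ATP 10uM, Mg acetate 10mM, Tris acetate pH 7.5, Tween/BSA; cpd qHTS; enzyme added last; CCD luminescence.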
NPR1 antag – antagonists of human natriuretic peptide receptor Npr1; P16066; HEK293 hNpr1 GloSensor cGMP, ANP-stimulated luminescence; Potency, µM (doses to about 46.3 µM), for the others: top-dose activity change, negative = inhibition, most hits filed as inhibitors; hit rate 1.6% among 76,000; AID 1347048; calls by dose curve; note: nearly all actives have a fitted effect of over 60% in size
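Compound pre-incubated 30 min at room temperature on GloSensor-loaded HEK293 cells stably carrying hNpr1 and the pGS-40F cGMP biosensor. Stimulation uses hNppA at 0.1 nM final; luminescence is taken at baseline and 20 min post-agonist.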
HEK293 tox – HEK 293 cell cytotoxicity | HEK 293 viability, ATP luminescence (CellTiter-Glo), 48-72 h | Potency, µM (series often up to 115 µM), for the others: at the top dose activity change, negative = cytotoxicity, usual class: inhibitors | hit rate 6.6% among 94,000 | AID 1345083; note: nearly all actives have a fitted effect of over 60% in size
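HEK 293 cells at 250 cells/well were exposed to compounds by pintool transfer for 48 or 72 hr at 37 degree Celsius, 5% CO2. Viability was read as ATP-coupled luminescence with CellTiter-Glo after 10 min at room temperature.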
NIH3T3 tox – cytotoxic compounds in NIH 3T3 cells | AID 1345082 | Potency, µM (highest dose often 96.7 µM), for the others: at the top dose activity change, negative = cytotoxicity, most hits filed as inhibitors | NIH 3T3 viability, CellTiter-Glo ATP luminescence, 48-72 h | hit rate 4.3% among 94,000; note: nearly all actives have a fitted effect of over 55% in size
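Cytotoxicity is measured as loss of cellular ATP: NIH 3T3 cells (400/well) are exposed to compound for 48 or 72 hr at 37 °C, then CellTiter-Glo luminescence is imaged after 10 min at room temperature.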
Active calls of the source: *; [ ] = another dose, or the depositor's remark. In the library only some 11% were active in any assay of this set; here they are far more common. Unless noted, calls come from the whole dose curve; as a rule, active = well fitted curve in the direction sought with a large enough effect; inconclusive = small, poorly fitted or top-dose-only effect, or another doubt; inactive = no such curve, though single readings can be large; an effect the other way counts as inactive or inconclusive. % is set by controls: 0 for no effect and ±100 for the full control effect; potency is the fitted concentration of half-maximal effect.

For CN(C)c1cccc(C(=O)N2CCC(c3n[nH]c(=O)n3-c3ccccc3)CC2)c1 the results were Luciferase inh 32µM*, NPR1 antag 0%, HEK293 tox 4% and NIH3T3 tox -20%.
Cc1ccc(OCC(=O)N2CCC3(CC2)CC(N2CCOCC2)CCO3)cc1 (stereo not drawn) was read as HEK293 tox -1% and NIH3T3 tox -15%.
COc1ccc(Nc2ccnc(N3CCCC(C(=O)NC4CCCC4)C3)n2)cc1 (stereo not drawn) was read as HEK293 tox inconclusive and NIH3T3 tox 40µM*.
COCC(=O)N1CCc2oc(C)c(C(=O)N(C)C)c2C1 was read as Luciferase inh inactive, NPR1 antag 1%, HEK293 tox -12% and NIH3T3 tox -7%.
`CCN1C(=O)C2CC3(CCN(C4CCCCC4)CC3)CN2C1=O` (stereo not drawn) gave HEK293 tox 0% and NIH3T3 tox -12%.
For Clc1ccc(-c2nc(C3CC3)nc3c2CCN(Cc2ccccc2)CC3)cc1 the results were Luciferase inh inactive, NPR1 antag 8%, HEK293 tox -15% and NIH3T3 tox -5%.
`Cc1nn(-c2ccc(C(C)(C)C)cc2)c(C)c1[C@@H]1C=C[C@@H](NC(=O)NCc2ccccc2)C1` gave Luciferase inh inconclusive, NPR1 antag 18µM*, HEK293 tox 28µM* and NIH3T3 tox inconclusive.
COc1cccc(CN2C(=O)OC3(CCN(Cc4ccccn4)CC3)C2(C)c2cccnc2)c1 (stereo not drawn) was read as Luciferase inh inactive, NPR1 antag 0%, HEK293 tox 4% and NIH3T3 tox inconclusive.
CC(C)CNC(=O)Cc1c[nH]c2ncc(-c3cnn(C)c3)cc12 was read as Luciferase inh inactive, NPR1 antag 5%[70.6 µM], HEK293 tox -22%[172 µM] and NIH3T3 tox 45µM*.
Screening Cc1c(-c2ccc(F)cc2)[nH]c2ccc(CNC(=O)c3cnn(C)c3)cc12 returned Luciferase inh 25µM*, NPR1 antag inconclusive, HEK293 tox 40µM* and NIH3T3 tox inconclusive.
`O=C(NCc1ccccc1Cl)C1CCCN(Cc2cccc(-c3ccsc3)c2)C1` (stereo not drawn) gave HEK293 tox 22µM* and NIH3T3 tox 13µM*.
Screening O=C(C1CCCN1C(=O)Nc1ccc(Cl)cc1)N1CCC(c2nc3ccncc3[nH]2)C1 (stereo not drawn) returned HEK293 tox -28% and NIH3T3 tox inconclusive.
CC(C)(C)c1nc(C(=O)NCCc2ccc(Cl)cc2)n2ccncc12 was read as HEK293 tox 35µM* and NIH3T3 tox inconclusive.
`NC(=O)Cn1ccc2cc(OCC3CCN(C(=O)C4CC4)CC3)cnc21` gave Luciferase inh inconclusive, NPR1 antag -1%[70.6 µM], HEK293 tox -20%[172 µM] and NIH3T3 tox inconclusive.
`COc1ccc(N2CCN(c3nc(C(=O)N4CCC(C)CC4)cs3)CC2)cc1` gave Luciferase inh inconclusive, NPR1 antag inconclusive, HEK293 tox 40µM* and NIH3T3 tox 40µM*.
c1ccc(Cn2cc(CN3CCN(c4ccncc4)CC3)c(-c3cc4ccccc4o3)n2)cc1 was read as Luciferase inh inactive, NPR1 antag 1%, HEK293 tox 40µM* and NIH3T3 tox 28µM*.
CC1(C)C(=O)N(CCOc2ccccc2)[C@H]2CN(Cc3ccc4c(c3)CCO4)C[C@@H]2[S+]1(=O)[O-] was read as Luciferase inh inactive, NPR1 antag -6%, HEK293 tox inconclusive and NIH3T3 tox inconclusive.
`Cc1ccc(C(=O)N2CCN(c3cc(-c4ccccc4)[nH]n3)CC2)cc1F` gave Luciferase inh inactive, NPR1 antag -18%, HEK293 tox inconclusive and NIH3T3 tox inconclusive.
`CCN(CC)C(CNc1nc(CCN)nc2ccccc12)c1ccco1` (stereo not drawn) gave Luciferase inh inactive, NPR1 antag 1%, HEK293 tox inconclusive and NIH3T3 tox inconclusive.
O=C(Cc1ccc2c(c1)OCO2)N1CCOCC2(CN(Cc3cc(F)cc(F)c3)C2)C1 was read as Luciferase inh inactive, NPR1 antag 4%[70.6 µM], HEK293 tox 56µM* and NIH3T3 tox 35µM*.
Screening O=C(O)CCn1ncc2cc(OCC3CCN(C(=O)C4CCCC4)CC3)ccc21 returned Luciferase inh inconclusive, NPR1 antag 1%[70.6 µM], HEK293 tox 3%[172 µM] and NIH3T3 tox inconclusive.
Screening COc1cccc(-c2cc3c(ccn3CC3CCN(C)CC3)c(N3CCOCC3)n2)c1 returned Luciferase inh inactive, NPR1 antag 0%[70.6 µM], HEK293 tox 63µM* and NIH3T3 tox 25µM*.
C1=C(c2cc(-c3ccncc3)cn3cncc23)CCOC1 was read as Luciferase inh inactive, NPR1 antag 4%[70.6 µM], HEK293 tox 100µM* and NIH3T3 tox 25µM*.
O=C(O)c1ccc(CN2C[C@H](O)C[C@H]2c2nc(-c3ccc4c(c3)OCO4)no2)cc1 was read as Luciferase inh inconclusive, NPR1 antag -2%[70.6 µM], HEK293 tox -1%[172 µM] and NIH3T3 tox -14%[174 µM].
`Cc1nn(C)c(C)c1CN(Cc1ccc2c(C)cc(=O)oc2c1)C1CC1` gave Luciferase inh inactive, NPR1 antag inconclusive, HEK293 tox inconclusive and NIH3T3 tox inconclusive.
`Cc1nn(C)c(C)c1S(=O)(=O)N1CC[C@@H]2COCCN(C)[C@@H]2C1` gave HEK293 tox -7% and NIH3T3 tox -18%.
`CC(C)N[C@H]1C[C@@H](Cc2cc(COc3ccccc3)on2)C1(C)C` gave Luciferase inh inactive, NPR1 antag -1%[70.6 µM], HEK293 tox 63µM* and NIH3T3 tox 50µM*.
`COc1cccc(-c2cc(-c3cccnc3)c3cncn3c2)c1OC` gave Luciferase inh 50µM*, NPR1 antag -1%[70.6 µM], HEK293 tox inconclusive and NIH3T3 tox inconclusive.
`O=C(Nc1ccc2ncnc(N3CCCCC3)c2c1)c1ccccc1Br` gave Luciferase inh inactive, NPR1 antag inconclusive, HEK293 tox 45µM* and NIH3T3 tox inconclusive.
`COC1CCN(C(=O)c2ccc(C(C)(C)C)cc2)CC(=O)N(C)c2ccccc21` (stereo not drawn) gave HEK293 tox inconclusive and NIH3T3 tox -25%.
`Cc1ccc(-c2cccc(CN3CCCC3C(=O)N3CCCC(C)C3)c2)cc1Cl` (stereo not drawn) gave HEK293 tox inconclusive and NIH3T3 tox 32µM*.
COc1ccc(-c2ccc3c(c2)C(=O)N2CC[C@H](NC(=O)CSC)[C@H]2C(=O)N3)cc1 was read as Luciferase inh 25µM*, NPR1 antag -2%[70.6 µM], HEK293 tox inconclusive and NIH3T3 tox inconclusive.
Screening Cc1ccc(C(=O)NC2CCN(C(=O)c3ccc(-c4cccs4)cc3)CC2)cc1 returned HEK293 tox inconclusive and NIH3T3 tox -37%.
For COCCNC(=O)c1cc(-c2ccccc2C(F)(F)F)nc2c1cnn2C the results were HEK293 tox -10% and NIH3T3 tox -5%.
Screening CNc1nc2c(s1)C(c1cccc(F)c1)CC(=O)N2 (stereo not drawn) returned Luciferase inh inactive, NPR1 antag -15%, HEK293 tox -19% and NIH3T3 tox -28%.
`COc1ccccc1-c1[nH]nc2ncc(C(=O)N(C)c3ccccc3)nc12` gave Luciferase inh inactive, NPR1 antag -22%[70.6 µM], HEK293 tox 89µM* and NIH3T3 tox inconclusive.
COCCNC(=O)C[C@@H]1O[C@H](Cn2cc(CN(C)Cc3ccccc3)nn2)[C@@H](O)[C@H]1O was read as Luciferase inh inactive, NPR1 antag 1%[70.6 µM], HEK293 tox -20%[172 µM] and NIH3T3 tox -7%[174 µM].

Screens: PubChem BioAssay, National Center for Advancing Translational Sciences (NCATS)
